# Data: PubChem BioAssay (Tox21)
# Inconclusive results are not listed. Activity calls are given as the source filed them. Calls come from the whole dose curve.
# Test: qHTS assay for small molecule disruptors of the mitochondrial membrane potential - cell viability (AID 720634); note: nearly all actives have a fitted effect of over 20% in size;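 for activity change, negative = cytotoxicity: human HepG2 liver cancer cells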
# Conditions: HepG2 viability, ATP luminescence (CellTiter-Glo), 1 h; series mostly up to 83.2 µM; activity change, negative = cytotoxicity: at the top concentration
# Description: U.S. Tox21 Program National Center for Advancing Translational Sciences [NCATS] NIH Chemical Genomics Center [NCGC] U.S. Environmental Protection Agency [EPA] National Institutes of Environmental Health Sciences [NIEHS] National Toxicology Program [NTP] U.S. Food and Drug Administration [FDA] Tox21 Assay Overview: Mitochondrial membrane potential (MMP), one of the parameters for mitochondrial function, is generated by mitochondrial electron transport chain that creates an electrochemical gradient by a series of redox reactions. This gradient drives the synthesis of ATP, a crucial molecule for various cellular processes. Measuring MMP in living cells is commonly used to assess the effect of chemicals on mitochondrial function; decreases in MMP can be detected using lipophilic cationic fluorescent dyes. […] The dye accumulates in the mitochondria of healthy cells as aggregates, with red fluorescence. The mitochondrial potential decreases and the dye could not accumulate in the mitochondria and remains in the cytoplasm in monomers, with green fluorescence. In addition to the mitochondrial potential assay, these cells were also used to test the cytotoxicity by determining the cell viability in the culture based on the quantitation of ATP present. The cytotoxicity was measured in the same assay well of MMP assay.
# Tox21 Assay Protocol Summary: 2,000 HepG2 cells in 5 uL/well were dispensed into black, clear-bottom 1536-well plates using a Multidrop Combi (Thermo Scientific) dispenser. The assay plates were incubated for an overnight at 37 C to allow cells to attach to the wells, followed by the transfer of 23 nL compound or DMSO vehicle by a pin tool (Kalypsys). The plates were incubated for 1 hr at 37 C and 5% CO2, followed by the addition of 5 uL of 2X m-MPI dye into each well using Flying Reagent Dispenser (Aurora Discovery) and then CellTiter-Glo reagent was added at 4 uL/well and incubated 30 min at room temperature. Then luminescence intensity was quantified on a ViewLux CCD-based plate reader.
# % is set by controls: 0 for no effect and ±100 for the full control effect; potency is the fitted concentration of half-maximal effect.
Structure (SMILES),"activity change, negative = cytotoxicity",Potency
O=C(NC(=O)c1ccccc1Cl)Nc1ccc(OC(F)(F)F)cc1,5.19% (inactive),
COc1ccc2c3c1O[C@H]1[C@H](O)CC[C@H]4[C@@H](C2)N(C)CC[C@@]341,-4.44% (inactive),
COC(=O)N(OC)c1ccccc1COc1ccn(-c2ccc(Cl)cc2)n1,,1.93 µM (active)
CCOC(=O)Cc1ccccc1,10.7% (inactive),
S=C=NCCc1ccccc1,47.9% (inactive),
CCNS(=O)(=O)C(F)(F)C(F)(F)C(F)(F)C(F)(F)C(F)(F)C(F)(F)C(F)(F)C(F)(F)F,,5.22 µM (active)
CCCCCON=O,8.82% [at 95.3 µM] (inactive),
CN,-1.5% [at 95.3 µM] (inactive),
ClC1=C(Cl)[C@]2(Cl)[C@@H]3[C@H]4C[C@H]([C@@H]5O[C@H]45)[C@@H]3[C@@]1(Cl)C2(Cl)Cl,,inactive
CN(C)c1ccc(N)cc1,-16.2% (inactive),
ClSC(Cl)(Cl)Cl,15.8% (inactive),
COP(=O)(OC)O/C(=C\Cl)c1cc(Cl)c(Cl)cc1Cl,-23.6% (inactive),
CC(=O)[O][Pb]([c]1ccccc1)([c]1ccccc1)[c]1ccccc1,,30.6 µM (active)
CO/N=C(\C(=O)OC)c1ccccc1CO/N=C(\C)c1cccc(C(F)(F)F)c1,,21.7 µM (active)
[O-][Cl+3]([O-])([O-])O,7.76% [at 95.3 µM] (inactive),
CCC1COC(Cn2cncn2)(c2ccc(Cl)cc2Cl)O1 (stereo not given),-19.3% (inactive),
Cc1nn(-c2cc(NS(C)(=O)=O)c(Cl)cc2Cl)c(=O)n1C(F)F,-2.45% (inactive),
C=Cc1cccc(CCl)c1,9.52% [at 95.3 µM] (inactive),
c1ccc(N=NNc2ccccc2)cc1,,56.4 µM (active)
O.O.O.O=C([O-])[C@H]([O-])[C@@H]([O-])C(=O)[O-].O=C([O-])[C@H]([O-])[C@@H]([O-])C(=O)[O-].[K+].[K+].[Sb+3].[Sb+3],14.5% [at 95.3 µM] (inactive),

Structure (SMILES),"activity change, negative = cytotoxicity",Potency
CN1[C@@H]2CC[C@H]1CC(O)C2 (stereo not given in full),9.16% [at 95.3 µM] (inactive),
Clc1ccc(C2(Cn3cncn3)OCCO2)c(Cl)c1,,inactive
S=C=Nc1ccccc1,-20.6% [at 95.3 µM] (inactive),
N#CCCl,-4.54% [at 95.3 µM] (inactive),
CCCCC(CC)COC(=O)c1ccccc1C(=O)OCC(CC)CCCC (stereo not given),22.5% (inactive),
CCC(C)Br (stereo not given),-5.68% [at 95.3 µM] (inactive),
O=NN(CCO)CCO,-1.44% (inactive),
CCOP(=O)(OCC)Oc1nc(Cl)c(Cl)cc1Cl,-16.5% (inactive),
CCCCC(CC)COC(=O)OOC(C)(C)C (stereo not given),8.46% (inactive),
C[N+]1(C)[C@@H]2CC[C@H]1CC(OC(=O)C(CO)c1ccccc1)C2 (stereo not given in full),,inactive
COc1c2c(cc3c1OCO3)CCN(C)C2,19.2% [at 39.1 µM] (inactive),
CC1(C)[C@H](/C=C2\CCSC2=O)[C@@H]1C(=O)OCc1coc(Cc2ccccc2)c1,,9.69 µM (active)
COc1nc(C)nc(NC(=O)NS(=O)(=O)c2ccccc2Cl)n1,-3.17% (inactive),
Brc1cccc(-c2ccccc2)c1,-6.2% [at 95.3 µM] (inactive),
C1=CCC=C1,8.65% (inactive),
CC(C)C(Nc1ccc(C(F)(F)F)cc1Cl)C(=O)OC(C#N)c1cccc(Oc2ccccc2)c1 (stereo not given),-17.8% [at 95.3 µM] (inactive),
CCC1(CC)C(=O)N=C(O)NC1=O,-1.52% (inactive),
O=C1C[C@@H]2OCC=C3CN4CC[C@]56c7ccccc7N1[C@H]5[C@H]2[C@H]3C[C@H]46,,inactive
Cc1cc2c3c(c1)C(c1ccccc1)=N[C@@H](NC(=O)c1ccncc1)C(=O)N3CC2,-11% (inactive),
CNC(=O)CSP(=O)(OC)OC,9% (inactive),
